One molecule from ChEMBL document CHEMBL2218924, “A broad activity screen in support of a chemogenomic map for kinase signalling research and drug discovery” (Biochem J, 2013) can be followed below.

As a reminder, the residual activity is the signal under treatment as a percentage of the control signal.

The target in test [1] is T1, Ephrin type-B receptor 1 (Homo sapiens) (UniProt P54762).
T1 sequence (whole entry): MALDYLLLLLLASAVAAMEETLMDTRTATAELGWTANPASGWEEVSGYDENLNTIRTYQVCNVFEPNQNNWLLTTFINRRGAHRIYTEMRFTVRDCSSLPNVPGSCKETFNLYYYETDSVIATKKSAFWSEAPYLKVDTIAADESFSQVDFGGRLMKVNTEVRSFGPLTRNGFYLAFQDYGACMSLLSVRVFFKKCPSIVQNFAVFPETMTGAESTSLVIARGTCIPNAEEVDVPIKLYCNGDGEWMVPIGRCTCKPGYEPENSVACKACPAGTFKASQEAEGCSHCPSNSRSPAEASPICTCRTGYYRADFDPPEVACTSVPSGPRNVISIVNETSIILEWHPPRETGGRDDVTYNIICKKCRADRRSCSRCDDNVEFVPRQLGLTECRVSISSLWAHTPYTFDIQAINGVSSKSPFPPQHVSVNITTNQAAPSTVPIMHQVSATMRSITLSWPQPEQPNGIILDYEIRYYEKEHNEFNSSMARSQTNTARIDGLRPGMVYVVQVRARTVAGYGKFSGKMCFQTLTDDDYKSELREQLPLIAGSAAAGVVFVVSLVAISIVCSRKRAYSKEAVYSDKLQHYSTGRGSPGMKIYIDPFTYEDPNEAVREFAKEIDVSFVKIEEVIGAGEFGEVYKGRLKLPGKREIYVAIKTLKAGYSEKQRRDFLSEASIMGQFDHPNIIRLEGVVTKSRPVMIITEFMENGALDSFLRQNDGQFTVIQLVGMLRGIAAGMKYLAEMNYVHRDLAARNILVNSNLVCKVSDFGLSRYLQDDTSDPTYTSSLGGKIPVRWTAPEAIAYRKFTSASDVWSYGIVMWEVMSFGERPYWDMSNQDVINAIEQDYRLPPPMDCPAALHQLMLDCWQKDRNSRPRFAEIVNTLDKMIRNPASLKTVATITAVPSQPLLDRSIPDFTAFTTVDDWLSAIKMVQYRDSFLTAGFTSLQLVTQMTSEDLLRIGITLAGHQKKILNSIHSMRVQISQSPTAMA
The conditions noted are these: at 10 µM.

For test [2], the target named is T2, Ephrin type-B receptor 2 (Homo sapiens) (UniProt P29323).
T2 sequence (whole entry): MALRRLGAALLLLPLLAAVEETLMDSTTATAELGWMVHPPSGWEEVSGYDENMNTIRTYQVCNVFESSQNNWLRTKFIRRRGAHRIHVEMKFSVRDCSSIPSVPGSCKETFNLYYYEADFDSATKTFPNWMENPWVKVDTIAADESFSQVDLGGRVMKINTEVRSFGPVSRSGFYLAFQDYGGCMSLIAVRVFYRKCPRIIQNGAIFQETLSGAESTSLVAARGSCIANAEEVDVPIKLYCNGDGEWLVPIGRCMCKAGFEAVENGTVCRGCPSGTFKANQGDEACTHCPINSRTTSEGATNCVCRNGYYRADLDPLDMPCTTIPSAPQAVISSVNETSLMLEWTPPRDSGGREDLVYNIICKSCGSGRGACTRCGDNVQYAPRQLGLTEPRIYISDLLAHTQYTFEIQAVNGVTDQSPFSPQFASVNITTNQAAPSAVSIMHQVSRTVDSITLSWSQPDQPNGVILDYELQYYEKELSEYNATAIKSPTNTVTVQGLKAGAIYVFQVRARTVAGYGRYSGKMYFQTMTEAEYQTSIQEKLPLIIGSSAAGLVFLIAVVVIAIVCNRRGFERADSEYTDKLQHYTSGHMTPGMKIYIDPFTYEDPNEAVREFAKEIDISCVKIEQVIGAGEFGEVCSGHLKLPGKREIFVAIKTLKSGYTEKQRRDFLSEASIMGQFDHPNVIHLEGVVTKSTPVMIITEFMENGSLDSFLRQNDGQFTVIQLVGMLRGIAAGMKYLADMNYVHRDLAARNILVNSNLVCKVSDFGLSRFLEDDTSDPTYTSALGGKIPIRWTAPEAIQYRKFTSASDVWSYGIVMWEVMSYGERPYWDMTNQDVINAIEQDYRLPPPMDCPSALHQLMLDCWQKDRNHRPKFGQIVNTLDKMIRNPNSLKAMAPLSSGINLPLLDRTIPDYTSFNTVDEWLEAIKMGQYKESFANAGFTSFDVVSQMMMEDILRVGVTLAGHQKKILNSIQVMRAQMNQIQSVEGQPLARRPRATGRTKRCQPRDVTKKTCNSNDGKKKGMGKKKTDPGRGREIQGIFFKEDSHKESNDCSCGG
The conditions noted are these: at 1 µM.

Test [3] addresses T2, Ephrin type-B receptor 2 (Homo sapiens). The note with it: at 10 µM.
Test [4] addresses T3, Ephrin type-B receptor 3 (Homo sapiens) (UniProt P54753).
T3 sequence (whole entry): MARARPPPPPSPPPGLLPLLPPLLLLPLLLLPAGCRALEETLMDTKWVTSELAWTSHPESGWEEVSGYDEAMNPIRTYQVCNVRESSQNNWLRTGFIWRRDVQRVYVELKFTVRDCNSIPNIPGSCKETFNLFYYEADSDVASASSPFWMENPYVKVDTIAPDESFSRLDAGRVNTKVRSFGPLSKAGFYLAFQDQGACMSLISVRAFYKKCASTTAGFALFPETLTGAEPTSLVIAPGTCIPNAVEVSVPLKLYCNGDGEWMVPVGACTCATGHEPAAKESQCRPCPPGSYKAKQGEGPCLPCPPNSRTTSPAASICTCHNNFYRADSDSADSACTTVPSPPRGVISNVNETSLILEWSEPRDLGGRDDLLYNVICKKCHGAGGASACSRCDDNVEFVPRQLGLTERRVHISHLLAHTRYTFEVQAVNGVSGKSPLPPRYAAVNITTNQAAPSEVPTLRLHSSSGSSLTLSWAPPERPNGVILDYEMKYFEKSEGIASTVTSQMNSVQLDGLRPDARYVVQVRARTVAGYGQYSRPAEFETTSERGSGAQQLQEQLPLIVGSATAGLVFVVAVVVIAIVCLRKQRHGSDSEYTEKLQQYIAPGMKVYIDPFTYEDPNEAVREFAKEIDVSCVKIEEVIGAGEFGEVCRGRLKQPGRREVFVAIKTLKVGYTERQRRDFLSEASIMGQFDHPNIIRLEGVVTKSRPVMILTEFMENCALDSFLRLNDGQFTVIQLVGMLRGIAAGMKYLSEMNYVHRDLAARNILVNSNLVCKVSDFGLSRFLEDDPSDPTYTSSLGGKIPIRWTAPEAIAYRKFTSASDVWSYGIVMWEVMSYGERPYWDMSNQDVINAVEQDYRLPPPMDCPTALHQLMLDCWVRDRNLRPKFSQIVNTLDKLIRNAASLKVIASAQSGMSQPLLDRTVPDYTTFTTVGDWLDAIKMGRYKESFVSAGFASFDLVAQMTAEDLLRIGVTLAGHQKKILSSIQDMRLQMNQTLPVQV
The note with it: at 1 µM.

Test [5] deals with T3, Ephrin type-B receptor 3 (Homo sapiens). The note with it: at 10 µM.
Test [6] has as its target T4, Ephrin type-B receptor 4 (Homo sapiens) (UniProt P54760).
T4 sequence (whole entry): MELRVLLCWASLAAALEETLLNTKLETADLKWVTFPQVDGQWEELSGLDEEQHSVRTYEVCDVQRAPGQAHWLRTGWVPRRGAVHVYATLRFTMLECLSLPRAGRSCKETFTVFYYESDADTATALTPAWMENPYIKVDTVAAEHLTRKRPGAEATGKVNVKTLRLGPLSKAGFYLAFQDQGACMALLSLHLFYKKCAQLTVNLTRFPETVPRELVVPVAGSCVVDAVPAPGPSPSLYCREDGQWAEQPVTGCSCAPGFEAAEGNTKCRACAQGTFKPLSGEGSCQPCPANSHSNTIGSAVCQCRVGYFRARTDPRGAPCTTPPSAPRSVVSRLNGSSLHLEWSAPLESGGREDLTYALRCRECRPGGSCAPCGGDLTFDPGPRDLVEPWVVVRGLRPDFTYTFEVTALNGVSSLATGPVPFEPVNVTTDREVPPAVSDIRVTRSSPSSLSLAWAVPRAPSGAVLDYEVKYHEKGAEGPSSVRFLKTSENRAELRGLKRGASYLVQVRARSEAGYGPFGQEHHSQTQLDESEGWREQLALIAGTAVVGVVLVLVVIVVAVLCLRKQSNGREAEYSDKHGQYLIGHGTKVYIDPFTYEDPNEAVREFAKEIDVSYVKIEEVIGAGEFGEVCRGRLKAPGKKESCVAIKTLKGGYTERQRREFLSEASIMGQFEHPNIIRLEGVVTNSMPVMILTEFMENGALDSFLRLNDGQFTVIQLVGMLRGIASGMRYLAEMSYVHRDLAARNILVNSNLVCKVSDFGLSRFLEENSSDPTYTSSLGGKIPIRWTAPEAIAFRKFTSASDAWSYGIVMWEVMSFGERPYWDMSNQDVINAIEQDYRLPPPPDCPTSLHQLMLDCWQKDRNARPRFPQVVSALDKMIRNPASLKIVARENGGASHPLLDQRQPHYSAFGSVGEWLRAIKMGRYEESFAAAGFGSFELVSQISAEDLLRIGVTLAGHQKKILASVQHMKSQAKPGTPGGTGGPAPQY
The note with it: at 1 µM.

For test [7], the target named is T4, Ephrin type-B receptor 4 (Homo sapiens). The conditions noted are these: at 10 µM.
Test [8] has as its target Receptor tyrosine-protein kinase erbB-4 (Homo sapiens) (UniProt Q15303). The conditions noted are these: at 1 µM.
Test [9] shares this target. The note with it: at 10 µM.
In test [10] the target is Focal adhesion kinase 1 (Homo sapiens) (UniProt Q05397). The conditions noted are these: at 1 µM.
Sequence of Focal adhesion kinase 1 (Homo sapiens) (Q05397 2-1052 limits assumed): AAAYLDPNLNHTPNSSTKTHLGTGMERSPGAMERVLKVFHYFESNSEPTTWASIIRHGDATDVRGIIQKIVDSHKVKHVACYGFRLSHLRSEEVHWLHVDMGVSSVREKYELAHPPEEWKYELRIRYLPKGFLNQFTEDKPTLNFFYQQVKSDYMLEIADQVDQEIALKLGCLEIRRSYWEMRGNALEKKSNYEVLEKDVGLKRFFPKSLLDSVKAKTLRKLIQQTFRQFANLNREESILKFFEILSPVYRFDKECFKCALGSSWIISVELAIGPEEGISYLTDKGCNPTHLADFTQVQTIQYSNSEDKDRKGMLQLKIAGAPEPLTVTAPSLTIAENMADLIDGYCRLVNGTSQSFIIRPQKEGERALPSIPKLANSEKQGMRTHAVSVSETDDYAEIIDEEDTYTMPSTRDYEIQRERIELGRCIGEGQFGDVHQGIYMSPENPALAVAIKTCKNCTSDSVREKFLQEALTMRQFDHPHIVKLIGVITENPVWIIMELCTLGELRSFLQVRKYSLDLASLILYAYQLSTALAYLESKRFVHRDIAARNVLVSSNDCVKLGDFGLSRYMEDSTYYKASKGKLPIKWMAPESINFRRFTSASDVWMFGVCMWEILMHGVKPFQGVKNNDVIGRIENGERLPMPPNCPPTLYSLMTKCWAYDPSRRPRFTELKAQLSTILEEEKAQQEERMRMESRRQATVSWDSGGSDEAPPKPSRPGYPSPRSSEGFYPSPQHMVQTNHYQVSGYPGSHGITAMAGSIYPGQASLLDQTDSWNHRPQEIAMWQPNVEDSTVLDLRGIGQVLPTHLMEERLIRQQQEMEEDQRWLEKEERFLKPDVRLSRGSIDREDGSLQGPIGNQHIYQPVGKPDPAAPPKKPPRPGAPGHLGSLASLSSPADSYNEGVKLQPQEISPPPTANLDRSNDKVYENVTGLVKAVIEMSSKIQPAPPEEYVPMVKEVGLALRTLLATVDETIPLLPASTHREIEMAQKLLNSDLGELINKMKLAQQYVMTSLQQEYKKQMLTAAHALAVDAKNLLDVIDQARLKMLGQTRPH

Sequence of Receptor tyrosine-protein kinase erbB-4 (Homo sapiens) (Q15303 whole entry): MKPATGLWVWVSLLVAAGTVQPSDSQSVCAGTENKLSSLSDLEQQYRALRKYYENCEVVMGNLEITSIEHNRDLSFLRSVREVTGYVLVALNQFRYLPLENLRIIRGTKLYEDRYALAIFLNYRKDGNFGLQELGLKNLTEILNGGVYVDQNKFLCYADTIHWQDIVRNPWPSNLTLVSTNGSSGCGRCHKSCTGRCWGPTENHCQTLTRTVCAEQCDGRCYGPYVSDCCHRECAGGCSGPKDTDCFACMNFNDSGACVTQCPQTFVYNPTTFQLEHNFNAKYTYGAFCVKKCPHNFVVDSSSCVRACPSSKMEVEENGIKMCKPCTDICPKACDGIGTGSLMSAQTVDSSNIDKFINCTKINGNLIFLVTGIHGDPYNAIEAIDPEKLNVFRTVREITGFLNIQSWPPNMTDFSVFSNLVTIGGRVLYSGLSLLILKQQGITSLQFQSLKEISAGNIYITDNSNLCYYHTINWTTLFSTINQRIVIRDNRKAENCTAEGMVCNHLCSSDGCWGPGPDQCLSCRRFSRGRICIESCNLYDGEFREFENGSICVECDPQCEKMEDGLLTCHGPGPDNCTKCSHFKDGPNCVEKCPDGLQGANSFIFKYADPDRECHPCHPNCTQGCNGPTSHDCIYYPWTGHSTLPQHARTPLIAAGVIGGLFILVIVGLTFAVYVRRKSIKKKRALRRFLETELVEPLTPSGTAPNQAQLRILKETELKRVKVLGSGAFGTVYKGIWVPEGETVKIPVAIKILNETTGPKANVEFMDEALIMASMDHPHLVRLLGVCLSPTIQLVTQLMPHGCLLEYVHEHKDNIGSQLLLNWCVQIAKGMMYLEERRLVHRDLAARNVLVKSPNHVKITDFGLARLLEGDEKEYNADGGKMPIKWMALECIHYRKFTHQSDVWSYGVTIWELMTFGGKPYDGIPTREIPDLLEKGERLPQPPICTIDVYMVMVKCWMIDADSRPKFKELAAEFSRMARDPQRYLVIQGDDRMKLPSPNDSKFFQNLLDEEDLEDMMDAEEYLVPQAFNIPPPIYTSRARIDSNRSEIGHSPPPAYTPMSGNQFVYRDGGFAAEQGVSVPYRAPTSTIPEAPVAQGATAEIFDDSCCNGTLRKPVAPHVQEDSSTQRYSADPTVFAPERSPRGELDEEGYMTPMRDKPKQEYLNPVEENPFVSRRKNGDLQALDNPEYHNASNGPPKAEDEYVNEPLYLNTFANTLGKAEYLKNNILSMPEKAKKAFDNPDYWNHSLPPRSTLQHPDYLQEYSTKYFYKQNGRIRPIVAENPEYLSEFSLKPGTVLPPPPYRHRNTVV

Take `Cc1nc2cc3nc(-c4cccs4)cnc3cc2n1C`: the residual activity in [1] was 91%; in test [2] it was 117%; in test [3], 107%; in test [4], 107% (inactive); in [5] it was 124%; in test [6], 108%. Besides, the residual activity in test [7] was 119%; in test [8], 116%; in [9] it was 113%; in [10] it was 80%.
